Measurements from the supplement of paper PMC6522484.
± gives the standard deviation of the averaged measurements.

Columns and labels:
DLD1 [1] = experiment: cell viability (CellTiter-Glo) relative to plate median (fraction of plate median); higher = more viable cells; conditions: 5 µM; treatment time 24 h; reporter: 7TFP
How it was run: (§1)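 Per-well firefly luciferase or CellTiterGlo luminescence, normalised to the plate median, is what is reported. It was measured in colorectal cancer cells with stable lentiviral TCF/Wnt firefly luciferase reporters after a 24 h treatment with library compounds at a final 5 µM. The mean of two independent replicates is given.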

HCT116 = experiment: as above; conditions: 5 µM; treatment time 24 h; reporter: TCF4/Wnt
How it was run: as §1

SW480 [2] = experiment: as above; conditions: 5 µM; treatment time 24 h; reporter: 7TFP
How it was run: as §1

DLD1 [3] = experiment: TCF/Wnt firefly luciferase reporter signal relative to plate median (fraction of plate median); higher = higher Wnt reporter signal; conditions: 5 µM; treatment time 24 h; reporter: 7TFP
How it was run: as §1

SW480 [4] = experiment: as above; conditions: 5 µM; treatment time 24 h; reporter: 7TFP
How it was run: as §1

In the case of `O=C(O)c1cc2ccccc2[nH]1`, the cell viability (DLD1 [1]) is reported as 0.968 ± 0.011, the cell viability (HCT116) is reported as 0.994 ± 0.08 and the cell viability (SW480 [2]) is reported as 1.04 ± 0.028. For the same molecule, the “TCF/Wnt firefly luciferase reporter signal” value (DLD1 [3]) was 1.12 and the “TCF/Wnt firefly luciferase reporter signal” value (SW480 [4]) was 1.08 ± 0.021.
`COc1c(Cl)ccc(Cl)c1C(=O)O` was tested, and the cell viability (DLD1 [1]) was 1.01 ± 0.039, the cell viability (HCT116) was 1.11 ± 0.16 and the cell viability (SW480 [2]) was 0.99 ± 0.057. The “TCF/Wnt firefly luciferase reporter signal” value (DLD1 [3]) was 1 ± 0.15 and the “TCF/Wnt firefly luciferase reporter signal” value (SW480 [4]) was 0.874 ± 0.0057.
`Cc1cc(O)cc(O)c1C(=O)O` gave a cell viability (DLD1 [1]) of 1.03 ± 0.035, a cell viability (HCT116) of 1.07 ± 0.1 and a cell viability (SW480 [2]) of 1.03 ± 0.014. The “TCF/Wnt firefly luciferase reporter signal” value (DLD1 [3]) was 1 ± 0.05 and the “TCF/Wnt firefly luciferase reporter signal” value (SW480 [4]) was 0.925 ± 0.039.
`COc1cccc(O)c1O` was tested, and the cell viability (DLD1 [1]) was 0.938 ± 0.059, the cell viability (HCT116) was 0.905 ± 0.11 and the cell viability (SW480 [2]) was 0.942 ± 0.0028. The “TCF/Wnt firefly luciferase reporter signal” value (DLD1 [3]) was 0.96 ± 0.099 and the “TCF/Wnt firefly luciferase reporter signal” value (SW480 [4]) was 0.978 ± 0.088.
`COc1cc2c(cc1OC)C(=O)C(CC1CCN(Cc3ccccc3)CC1)C2` (stereo not given) gave a cell viability (DLD1 [1]) of 1.05 ± 0.014, a cell viability (HCT116) of 1.06 ± 0.042 and a cell viability (SW480 [2]) of 1.06. For the same molecule, the “TCF/Wnt firefly luciferase reporter signal” value (DLD1 [3]) was 1.12 ± 0.14 and the “TCF/Wnt firefly luciferase reporter signal” value (SW480 [4]) was 1.06 ± 0.05.
`COc1cc2c(cc1-c1coc3c4c(c(OC)cc3c1=O)OC(C)(C)C=C4)OCO2` showed a cell viability (DLD1 [1]) of 0.998 ± 0.017, a cell viability (HCT116) of 1.06 ± 0.014 and a cell viability (SW480 [2]) of 0.986 ± 0.018. The “TCF/Wnt firefly luciferase reporter signal” value (DLD1 [3]) was 0.892 ± 0.014 and the “TCF/Wnt firefly luciferase reporter signal” value (SW480 [4]) was 0.938 ± 0.0099.
Work on `COc1ccc(C(=O)CC(=O)O)c2c1C=CC(C)(C)O2` yielded a cell viability (DLD1 [1]) of 1 ± 0.013, a cell viability (HCT116) of 0.978 ± 0.19 and a cell viability (SW480 [2]) of 0.961 ± 0.098. The “TCF/Wnt firefly luciferase reporter signal” value (DLD1 [3]) was 0.991 ± 0.056 and the “TCF/Wnt firefly luciferase reporter signal” value (SW480 [4]) was 0.859 ± 0.042.
With `CC(=O)c1c(O)cc(O)cc1O` the cell viability (DLD1 [1]) was 1.02 ± 0.035, the cell viability (HCT116) was 1.03 ± 0.035 and the cell viability (SW480 [2]) was 1.04 ± 0.068. For the same molecule, the “TCF/Wnt firefly luciferase reporter signal” value (DLD1 [3]) was 1.08 ± 0.042 and the “TCF/Wnt firefly luciferase reporter signal” value (SW480 [4]) was 0.938 ± 0.033.
With `CN(C)CCCN1c2ccccc2Sc2ccc(C(F)(F)F)cc21` the cell viability (DLD1 [1]) was 1.07 ± 0.17, the cell viability (HCT116) was 0.993 ± 0.081 and the cell viability (SW480 [2]) was 1.04 ± 0.028. The “TCF/Wnt firefly luciferase reporter signal” value (DLD1 [3]) was 0.957 ± 0.034 and the “TCF/Wnt firefly luciferase reporter signal” value (SW480 [4]) was 0.959 ± 0.17.
`CC(C)[C@@H](C)/C=C/[C@@H](C)[C@H]1CC[C@H]2C3=CC=C4C[C@@H](O)CC[C@]4(C)[C@H]3CC[C@]12C` was tested, and the cell viability (DLD1 [1]) was 1.05 ± 0.05, the cell viability (HCT116) was 1.03 ± 0.14 and the cell viability (SW480 [2]) was 1.14 ± 0.099. The “TCF/Wnt firefly luciferase reporter signal” value (DLD1 [3]) was 0.912 ± 0.079 and the “TCF/Wnt firefly luciferase reporter signal” value (SW480 [4]) was 1 ± 0.083.
Molecule `COc1cc(O)cc(OC)c1OC` has a cell viability (DLD1 [1]) of 1.01 ± 0.019, a cell viability (HCT116) of 1.01 ± 0.015 and a cell viability (SW480 [2]) of 0.942 ± 0.074. For the same molecule, the “TCF/Wnt firefly luciferase reporter signal” value (DLD1 [3]) was 0.941 ± 0.021 and the “TCF/Wnt firefly luciferase reporter signal” value (SW480 [4]) was 0.978 ± 0.0028.
For `OCc1ccccc1O`, the cell viability (DLD1 [1]) was 1.11 ± 0.14, the cell viability (HCT116) was 1.19 ± 0.035 and the cell viability (SW480 [2]) was 1.14 ± 0.05. The “TCF/Wnt firefly luciferase reporter signal” value (DLD1 [3]) was 1.06 ± 0.12 and the “TCF/Wnt firefly luciferase reporter signal” value (SW480 [4]) was 0.866 ± 0.042.
Work on `COCC1=C(C(=O)OC(C)OC(=O)OC(C)C)N2C(=O)[C@@H](NC(=O)/C(=N\OC)c3csc(N)n3)[C@H]2SC1` (stereo not given in full) yielded a cell viability (DLD1 [1]) of 1.07 ± 0.085, a cell viability (HCT116) of 1.09 ± 0.085 and a cell viability (SW480 [2]) of 1.02 ± 0.028. For the same molecule, the “TCF/Wnt firefly luciferase reporter signal” value (DLD1 [3]) was 1.01 ± 0.061 and the “TCF/Wnt firefly luciferase reporter signal” value (SW480 [4]) was 0.999 ± 0.059.
Molecule `O=C1OC2(c3ccc(O)cc3Oc3cc(O)ccc32)c2ccccc21` has a cell viability (DLD1 [1]) of 1.01 ± 0.047, a cell viability (HCT116) of 0.9885 ± 0.0064 and a cell viability (SW480 [2]) of 1 ± 0.011. The “TCF/Wnt firefly luciferase reporter signal” value (DLD1 [3]) was 1.11 ± 0.085 and the “TCF/Wnt firefly luciferase reporter signal” value (SW480 [4]) was 1.07 ± 0.028.
